# Active and inactive are the calls of the source. Cut-off read from the data, not from the text of the source, unless noted: active = inhibition above about 80%; inactive = the rest.
# Assays:
# [1] = circadian clock period modulators, cell-based, LOPAC library, luminescence reporter (AID 2774; call rule not given here;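 note: values are relative to mean of DMSO wells on each plate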); conditions: circadian reporter cells, at 7 µM, actives lie on both sides
# [2] = system: Hepatitis C virus NS3 helicase; assay: HCV NS3 helicase inhibitors, primary screen, biochemical, fluorescence polarization, LOPAC1280 library (AID 687035; in the data active = inhibition above about 37%); conditions: Purified HCV NS3 helicase, Cy5-dT15 ssDNA binding fluorescence polarization; stronger effect = higher value; concentration not given here
# [3] = Cy5 fluorescence quenching or enhancement artefacts, artefact control for HCV NS3 helicase inhibitor project, biochemical, LOPAC1280 (AID 687037; call rule not given here); conditions: Cy5-DNA-NS3h complex fluorescence interference counterscreen
# [4] = LFS_MB_P medulloblastoma growth inhibition, cell-based, chromothripsis tumors, cisplatin or BGB combos (AID 1671449); conditions: LFS_MB_P medulloblastoma cells;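 note: cells exposed for 96 hours; 0% = vehicle DMSO and 100% = killing by high DMSO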
# [5] = HDN33 neuroblastoma growth inhibition, cell-based, chromothripsis tumors, cisplatin or BGB combos (AID 1671450); conditions: HDN33 neuroblastoma cells, stronger effect = higher value;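 note: cells exposed to compound for four days; 0% = vehicle DMSO and 100% = cell killing by high DMSO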
# [6] = ICB984 medulloblastoma cell growth inhibition, synergistic combos for chromothripsis tumors, cisplatin or BGB combos (AID 1671451; call rule not given here;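 note: cells exposed for 96 hours before readout; 0% = vehicle DMSO and 100% = killing by high DMSO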); conditions: ICB984 medulloblastoma cells, drug combinations, stronger effect = higher value
# [7] = LFS_MB_1R medulloblastoma cell growth inhibition, synergistic combos for chromothripsis tumors, cisplatin or BGB combos (AID 1671452); conditions: LFS_MB_1R medulloblastoma cells, stronger effect = higher value;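 note: cells exposed for 96 hours before readout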
# [8] = HTB85 osteosarcoma cell growth inhibition, synergistic combos for chromothripsis tumors, BGB or cisplatin IC20 combos (AID 1671453); conditions: HTB85 osteosarcoma cells, drug combinations, stronger effect = higher value;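 note: cells exposed for 96 hours before readout; 0% = vehicle DMSO and 100% = high DMSO killing control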
# [9] = CRL2098 osteosarcoma cell growth inhibition, synergistic combos for chromothripsis tumors, BGB or cisplatin IC20 combos (AID 1671454); conditions: CRL2098 osteosarcoma cells, drug combinations, stronger effect = higher value;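 note: cells exposed for 96 h before readout; 0% = vehicle DMSO and 100% = killing by high DMSO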
# [10] = HD-MB03 medulloblastoma cell growth inhibition, synergistic combos for chromothripsis tumors, BGB or cisplatin IC20 combos (AID 1671455; in the data active = inhibition above about 83%;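 note: 0% = vehicle DMSO and 100% = high DMSO as cytotoxic control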); conditions: HD-MB03 medulloblastoma cells, stronger effect = higher value
# [11] = UWB1.289 ovarian carcinoma cell growth inhibition, synergistic combos for chromothripsis tumors, BGB or cisplatin combos (AID 1671456); conditions: UWB1.289 ovarian carcinoma cells, stronger effect = higher value;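 note: cells exposed to compound for four days; 0% = vehicle DMSO and 100% = killing by high DMSO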
# [12] = LFS_MB_2R medulloblastoma cell growth inhibition, synergistic combos for chromothripsis tumors, cisplatin combos (AID 1671457); conditions: LFS_MB_2R medulloblastoma cells, stronger effect = higher value;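 note: cells exposed to compound for four days before readout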
# [13] = MDA-MB-436 breast carcinoma cell growth inhibition, synergistic combos for chromothripsis tumors, BGB or cisplatin combos (AID 1671458; call rule not given here;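 note: cells exposed for 96 hours; 0% = vehicle DMSO and 100% = killing by high DMSO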); conditions: MDA-MB-436 breast carcinoma growth inhibition, drug combinations, stronger effect = higher value
# [14] = UWB1.289_BRCA1 ovarian cancer growth, cell-based, BGB or cisplatin combinations (AID 1671459); conditions: UWB1.289 BRCA1 ovarian carcinoma, drug combinations, stronger effect = higher value
# [15] = human astrocyte viability loss, single and combined drugs, cytotoxicity control for chromothriptic childhood tumor combination screen, cell-based, BGB or cisplatin IC20 combos (AID 1671460); conditions: Human astrocytes, drug combinations, stronger effect = higher value;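 note: cells exposed to compounds for 96 hours before viability readout; 0% = vehicle and 100% = killing control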
# [16] = growth inhibition of BT084 medulloblastoma cells, cell-based, ICGC_MB145, cisplatin and BGB IC40 combos (AID 1671461); conditions: drug combinations, stronger effect = higher value;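 note: cells exposed to drugs for 96 hours; 0% = vehicle DMSO and 100% = high DMSO full killing control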
# [17] = growth inhibition of RCMB18 medulloblastoma cells, cell-based, cisplatin and BGB IC40 combos (AID 1671462); conditions: stronger effect = higher value;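 note: cells exposed to compound for four days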
# [18] = growth inhibition of CRL1545 osteosarcoma cells, cell-based, cisplatin and BGB IC20 combos (AID 1671464); conditions: stronger effect = higher value;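 note: cells exposed to compound for 96 hours before readout; 0% = vehicle DMSO and 100% = high DMSO killing control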
# [19] = measured here: combination with BGB IC40, at 0.05 µM
# [20] = measured here: with BGB IC20 combination, at 0.5 µM
# [21] = measured here: with cisplatin IC20 combination, at 0.5 µM
# [22] = measured here: combination with cisplatin, at 0.5 µM
# [23] = measured here: combination with cisplatin, at 5 µM
structure (smiles),measurement,setting,value
NC(Cc1ccc(N(CCCl)CCCl)cc1)C(=O)O (configuration not stated),period change,[1],0.08 h (inactive)
same,inhibition,[2],-5% (inactive)
same,fluorescence ratio (interference),[3],1 (inactive)
same,inhibition,"[4]; at 0.5 µM, stronger effect = higher value",-11.1% (inactive)
same,inhibition,"[4]; measured here: combination with BGB IC20, at 0.005 µM",-25.1%
same,inhibition,"[4]; measured here: combination with BGB IC40, at 0.005 µM",-17.8%
same,inhibition,[4]; [19],-29.1%
same,inhibition,"[4]; measured here: combination with cisplatin, at 0.5 µM, stronger effect = higher value",-3.85%
same,inhibition,"[4]; measured here: combination with cisplatin, at 5 µM, stronger effect = higher value",7.41%
same,inhibition,"[5]; BGB combo, at 5 µM",28.5%
same,inhibition,[5]; at 0.5 µM,-17.3% (inactive)
same,inhibition,"[5]; cisplatin combo, at 5 µM",18.9%
same,inhibition,[5]; [20],-14.2%
same,inhibition,[5]; [21],-16.2%
same,inhibition,"[5]; single agent, at 5 µM",3.9%
same,inhibition,"[6]; BGB IC20 combo, at 0.005 µM",-15.2%
same,inhibition,"[6]; BGB IC40 combo, at 0.005 µM",-22.4%
same,inhibition,"[6]; BGB IC40 combo, at 0.05 µM",14.2%
same,inhibition,[6]; at 0.5 µM,-37% (inactive)
same,inhibition,"[6]; cisplatin combo, at 0.05 µM",11.8%
same,inhibition,"[6]; cisplatin combo, at 0.5 µM",-52.6%
same,inhibition,"[6]; cisplatin combo, at 5 µM",-29.7%
same,inhibition,"[6]; measured here: 5 uM single agent, at 5 µM",-16.8%
same,inhibition,[7]; at 0.5 µM,-27.3% (inactive)
same,inhibition,[7]; [19],-28.4%
same,inhibition,[7]; [22],-42.9%
same,inhibition,[7]; [23],34.7%
same,inhibition,[8]; at 0.5 µM,5.83% (inactive)
same,inhibition,"[8]; measured here: with BGB IC20, at 0.5 µM",1.88%
same,inhibition,"[8]; measured here: with BGB IC20, at 5 µM",54.4%
same,inhibition,"[8]; measured here: with cisplatin IC20, at 0.5 µM",-13.1%
same,inhibition,"[8]; measured here: with cisplatin IC20, at 5 µM",74.4%
same,inhibition,"[8]; single agent, at 5 µM",59.9%
same,inhibition,[9]; at 0.5 µM,-91.3% (inactive)
same,inhibition,"[9]; measured here: combination with BGB at IC20, at 0.5 µM",-104%
same,inhibition,"[9]; measured here: combination with cisplatin at IC20, at 0.5 µM",-99.5%
same,inhibition,[10]; at 0.5 µM,12.1% (inactive)
same,inhibition,"[10]; measured here: combo with BGB at IC20, at 0.5 µM",19.3%
same,inhibition,"[10]; measured here: combo with cisplatin at IC20, at 0.5 µM",20.5%
same,inhibition,[11]; at 0.5 µM,-2.07% (inactive)
same,inhibition,"[11]; measured here: inhibition with BGB combination, at 0.05 µM",-36%
same,inhibition,"[11]; measured here: inhibition with cisplatin combination, at 0.05 µM",-22.5%
same,inhibition,[12]; at 0.5 µM,-18.9% (inactive)
same,inhibition,[12]; [22],-23.8%
same,inhibition,[12]; [23],-58.8%
same,inhibition,[13]; at 0.5 µM,10.4% (inactive)
same,inhibition,"[13]; measured here: BGB combination, at 0.5 µM",2.27%
same,inhibition,"[13]; measured here: BGB combination, at 5 µM",8.02%
same,inhibition,"[13]; measured here: cisplatin combination, at 0.5 µM",6.39%
same,inhibition,"[13]; measured here: cisplatin combination, at 5 µM",33.3%
same,inhibition,"[14]; BGB combination, concentration series, at 5 µM",31.5%
same,inhibition,[14]; at 0.5 µM,4.15% (inactive)
same,inhibition,"[14]; cisplatin combination, concentration series, at 5 µM",41.4%
same,inhibition,[15]; at 0.5 µM,16.9% (inactive)
same,inhibition,"[15]; measured here: combo with BGB IC20, at 0.5 µM",22.5%
same,inhibition,"[15]; measured here: combo with cisplatin IC20, at 0.5 µM",4.4%
same,inhibition,[16]; at 0.5 µM,-14.6% (inactive)
same,inhibition,"[16]; cisplatin combination, at 0.5 µM",5.86%
same,inhibition,"[16]; cisplatin combination, at 5 µM",35.1%
same,inhibition,"[16]; measured here: BGB IC40 combination 0.05 uM, at 0.05 µM",-5.01%
same,inhibition,"[16]; single agent, at 5 µM",-20.7%
same,inhibition,[17]; at 0.5 µM,-26.4% (inactive)
same,inhibition,"[17]; cisplatin combo, at 5 µM",81.5%
same,inhibition,"[17]; measured here: BGB IC40 combination, at 0.05 µM",-33.2%
same,inhibition,[17]; [22],-31.6%
same,inhibition,"[17]; single agent, at 5 µM",-6.56%
same,inhibition,[18]; at 0.5 µM,-21.6% (inactive)
same,inhibition,[18]; [20],-14.9%
same,inhibition,[18]; [21],-27.8%
same,inhibition,"[18]; single agent, at 0.05 µM",-31.8%
same,inhibition,"[18]; single agent, at 5 µM",43.7%
COc1cc(CCN)ccc1O,period change,[1],-0.1 h (inactive)
